Compound activity deposited in PubChem by several laboratories.
CYP2C9 act: human CYP2C9 activators, primary screen, biochemical, luminescence; activation factor at 5 µM; actives 1.4% (n = 96,000); recombinant CYP2C9, luciferin-H conversion; active compounds read high; factor 1 = untreated enzyme, 0 = blocked;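 active = activation factor of 2 or more for CYP2C9 at a 5 µM dose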;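 note: 0 = sulfaphenazole-blocked wells and 1 = vehicle-only wells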
Cav32 inh: Cav3.2 calcium influx blockers – cell-based, Fluo-4 calcium fluorescence, FDSS, MLSMR library, primary screen; B-score at 10 µM; Cav3.2-expressing cells; active compounds read low; Voltage-dependent T-type calcium channel subunit alpha-1H (Homo sapiens), O95180; AID 449739, 2010; actives 4% (n = 100,000);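 active = single-dose well whose peak fluorescence ratio is a statistical outlier from its plate by either plate-standardised score or position-corrected B-score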
CYP2C19 act: human CYP2C19 activators, primary screen, biochemical, luminescence; recombinant CYP2C19, luciferin-H EGE luminescence; active compounds read high; 0 = fully inhibited enzyme, 1 = untreated enzyme; activation factor at 5 µM; 96,000 tested, under 10 active;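 active = activation factor of at least 2 at 5 µM in the primary screen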;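 note: 0 = wells with 2.5 mM tranylcypromine and 1 = vehicle-only wells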
CYP2C19 inh: blockers of cytochrome P450 2C19 activity – biochemical, luminescence, ADME assay, primary screen; actives 21% (n = 96,000); P33261; CYP2C19 Supersomes, luciferin-H EGE luminescence, 30 min; AID 778, 2007; inhibition, % at 5 µM;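 active = CYP2C19 inhibition above a set limit at 5 µM in the primary screen, cut at about 50% in these data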;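 note: plate controls were negative control wells for no effect and 2.5 mM tranylcypromine positive control for full effect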
CYP2C9 inhib: blockers of cytochrome P450 2C9 activity – biochemical, luminescence, ADME assay, primary screen; inhibition, % at 5 µM; P11712; CYP2C9 Supersomes, luciferin-H conversion; actives 20% (n = 96,000);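 active = blocking of liver enzyme CYP2C9 beyond about 50% at 5 µM, limit read from the data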
The depositor's hits bear a star; · = no result shown. A selection: hits, their analogues and other compounds. The true share with any hit is near 27%.

SMILES	CYP2C9 act	Cav32 inh	CYP2C19 act	CYP2C19 inh	CYP2C9 inhib
COc1ccccc1N1CCN(C(=O)CCNS(=O)(=O)c2ccc3c(c2)CCC(=O)N3)CC1	1.1	0.455	1.1	-14.3	-10.4
CC(C)C(c1nnnn1C1CCCC1)N(C)C1CCCCC1 (stereo unspecified)	0.5	-1.99	0.8	22.0	51.2*
Cc1ccc(S(=O)(=O)NCC(=O)N(CC(=O)NCC2CCCO2)C2CCCC2)cc1 (stereo unspecified)	0.8	0.00277	0.9	14.4	21.5
CC(=O)Nc1sc2c(c1C(N)=O)CCCC2	0.9	-0.00717	0.9	7.7	7.2
O=C(O)c1ccc(Sc2nnc(-c3cccc(Br)c3)o2)c([N+](=O)[O-])c1	0.3	-1.36	1.3	-33.0	66.4*
COc1ccc(C2/C(=C(\O)c3ccc4c(c3)OCCO4)C(=O)C(=O)N2Cc2ccco2)c(OC)c1 (stereo unspecified)	·	-2.73	·	·	·
CCOC(=O)N1CCC(Nc2ncnc3c2cnn3-c2ccc(C)cc2C)CC1	0.4	2.42	0.6	43.7	57.7*
COc1ccc(CC(NC(C)=O)C(=O)N2CCN(C(=O)Nc3ccc(Cl)cc3)CC2)cc1OC (stereo unspecified)	0.7	0.395	0.8	15.7	30.1
O=C(CSc1nc2ccccc2o1)N1CCN(C(=O)c2ccco2)CC1	0.6	0.312	0.6	38.6	38.4
CCOC(=O)c1cccc(NC(=O)Cn2cc3c(n2)CCC(C)C3)c1 (stereo unspecified)	0.2	-1.24	0.7	29.2	75.4*
Cn1cccc1Cc1nnc(SCC(=O)NCc2ccc(F)cc2)n1-c1ccc(F)cc1	0.7	-4.1	0.9	13.4	26.5
Cn1c(SCc2ccccc2)nnc1-c1ccncc1	0.7	-0.493	0.1	90.8*	34.0
CSCc1cc(N2CCOCC2)nc(SCc2ccc(Cl)c(Cl)c2)n1	0.5	-3.71	0.5	52.6*	48.6
COc1ccc2nc(N=Nc3ccc(N(C)C)cc3)sc2c1	0.8	·	0.4	57.6*	21.3
C=CCSc1nc2c(sc3nc(C)cc(C)c32)c(=O)[nH]1	0.6	-0.393	0.9	9.1	36.0
CCOC(=O)c1nn(-c2ccccc2)c(-c2ccccc2)c1C(=O)c1ccccc1	0.4	0.586	0.6	40.1	58.7*
CCOC(=O)c1[nH]c2ccc(Br)cc2c1NC(=O)CCN1CCN(C(=O)OCC)CC1	0.2	-0.9	0.5	48.2	76.1*
O=C(COC(=O)c1ccccc1NC(=O)c1ccco1)NCc1ccc2c(c1)OCO2	0.5	0.214	0.9	12.0	46.8
CCC(=O)NCCNc1nc2cc(C)c(C)cc2cc1C#N	0.3	0.263	0.5	50.2*	71.5*
CC1=CC(C)C2C(=O)N(CCCN(C)C)C(=O)C2C1 (stereo unspecified)	1.1	-0.135	1	-3.2	-9.3
COc1ccc(Nc2ncc(C(=O)N3CCN(c4ccc(F)cc4)CC3)c3ccccc23)cc1	0.3	-5.9*	0.4	61.1*	66.5*
O=C(O)/C=C\C(=O)Nc1ccccc1C(=O)N1CCN(c2ccc(Cl)cc2)CC1	0.4	0.553	0.7	34.5	58.0*
CC(C)c1cc(C(C)C)c(S(=O)(=O)N2c3ccccc3[C@@]3(Br)C[C@H]4C(=O)N[C@@H](Cc5ccccc5)C(=O)N4[C@@H]23)c(C(C)C)c1	·	-1.53	·	·	·
Fc1ccc(CSc2nncn2NC/C=C/c2ccccc2)cc1	0.8	-2.74	0.3	69.0*	24.8
Cc1c([C@H]2[C@@H](CC#N)C2(C)C)c2ccccc2n1C	1	-0.75	0.8	24.4	-1.2
SMILES	CYP2C9 act	Cav32 inh	CYP2C19 act	CYP2C19 inh	CYP2C9 inhib
c1cncc(-c2nnc(C3CCCCC3)o2)c1	0.9	1.09	0.9	12.7	8.4
CC(C)C(NC(=O)C1CCC(C(C)(C)C)CC1)C(=O)NCc1cccnc1 (stereo unspecified)	0.5	1.87	0.5	52.0*	51.1*
O=c1[nH]c2cc3c(cc2cc1CN(CCc1ccccc1)Cc1nnnn1C1CCCC1)OCCO3	0.6	0.149	0.7	34.6	38.6
COc1ccc(OC)c(N=C(C)C2=C(O)COC2=O)c1	0.8	-0.176	0.7	33.6	17.5
CCCc1cc(=O)oc2cc(C)c3c(C)coc3c12	0.7	-0.923	0.5	52.8*	29.6
CC(=O)NC(NC(C)=O)c1ccc(N(C)C)cc1	·	0.108	·	·	·
Cn1c(=O)oc2cc(S(=O)(=O)NCCC(=O)N3CCc4ccccc43)ccc21	1.4	·	1.1	-10.4	-36.6
CC1=CCC2C(=O)N(c3ccc4ccccc4n3)C(=O)C2C1 (stereo unspecified)	0.7	0.207	0.4	62.0*	30.8
Cc1ccc(NC(=O)/C(=C\c2ccccc2)NC(=O)/C=C/c2ccccc2)cc1	0.6	-4.91*	1	-0.1	39.1
Cc1cc(C)c2cc(CN(Cc3nnnn3C3CCCCC3)CC3CCCO3)c(=O)[nH]c2c1 (stereo unspecified)	0.4	-1.33	0.1	85.8*	55.2*
CCCNS(=O)(=O)c1ccc(OC)c(Cl)c1Cl	0.9	-0.161	0.5	52.6*	9.7
O=c1[nH]c2cc3c(cc2cc1CN(Cc1ccccc1)Cc1nnnn1Cc1ccco1)OCCO3	1	0.118	1	1.6	4.5
CN=CC1=C(O)c2ccccc2C1=O	1	-0.215	0.8	17.8	1.8
CCOc1cc(C2CC(=O)Nc3cc(C)c(C)cc32)ccc1O (stereo unspecified)	0.2	·	0.1	86.9*	83.8*
CCCC(=O)Nc1nc(C)c(-c2csc(Nc3cc(OC)ccc3OC)n2)s1	0.2	0.972	0.8	20.0	77.8*
Cc1occc1-c1nnc(SCC(=O)N2CCN(c3ccccc3)CC2)n1C	1.1	0.861	0.9	7.6	-6.1
CCc1ccccc1NC(=O)/C(=C/c1ccco1)c1ccccc1	0.8	-5.54*	0.9	7.2	17.3
COCc1c(C)cc(C)c(/C=N/O)c1C	1.2	0.093	1	-2.4	-20.8
Cc1nnc(SCC(=O)Nc2nsc(-c3ccc(Cl)cc3)n2)s1	1	0.367	0.9	7.4	-2.9
O=C1CC(c2ccco2)Cc2nc(Nc3nc(-c4ccccc4)c4ccccc4n3)ncc21 (stereo unspecified)	0.3	·	0.4	59.3*	68.2*
Cn1nnnc1CCOCCc1nnnn1C	1	-0.372	1	-2.3	2.4
O=C(CCN1CCc2ccccc2C(c2ccccc2)C1)c1ccc2c(c1)OCCO2 (stereo unspecified)	0.5	0.668	0.7	29.4	54.6*
COc1ccc(S(=O)(=O)N2CN(Cc3ccco3)c3nc4ccccc4nc32)cc1	0.5	-0.363	0.3	69.8*	53.9*
N#CCCN(Cc1cccnc1)C(=O)Nc1cccc(Cl)c1	0.6	-0.0981	0.1	94.1*	41.7
C/C(N)=C(/C#N)C(=O)COC(=O)C1Cc2ccccc2CN1S(C)(=O)=O (stereo unspecified)	0.8	0.275	0.9	5.5	17.8
COc1cc(CC(=O)NCCc2ccc(OCc3ccccc3)cc2)c([N+](=O)[O-])cc1OC	0.5	-0.929	0.4	61.0*	48.8
O=C(Nc1cccc(Cl)c1)N(CCN1CCOCC1)Cc1ccccc1F	0.1	-0.458	0.6	39.6	92.5*
COc1ccccc1-c1cc(C(=O)NCc2ccc(F)cc2)no1	3*	-0.892	0.8	20.9	-199.5
Cc1cc(OCC(=O)N(C)C)c2c(-c3ccccc3)cc(=O)oc2c1	0.4	-0.0422	0.8	16.4	63.6*
